# Compound activity (PubChem)
# Shown are actives, neighbours in structure and some others; about 3.8% of the full set was active somewhere.
# A549 tox: kills or reduces viability of A549 cells in Nrf2 counter-screen | A549 ARE-Fluc cells, CellTiter-Fluor viability, 18-24 h | Potency, µM (highest dose often 46 µM), for the others: at the top dose activity change, negative = cytotoxicity, most hits filed as inhibitors | 390,000 compounds, 0.16% hits | AID 504648; further: on the % scale 0 is the no-effect control and ±100 the full control effect
#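 A549 ARE_Fluc cells in 5% FBS OPTI-MEM were exposed to compounds in concentration-response for 18-24 h at 37 deg C. Viability was read by CellTiter-Fluor fluorescence (Ex 405/Em 525) after 30 min, before the luciferase read.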
# HepG2 tox-1: kills HepG2 cells in TGF-b inhibitor counter-screen; HepG2 CAGA-GFP viability, ATP luminescence, 18 h; Potency, µM (titrated, usually from 46.1 µM), inactives show at the highest dose activity change, negative = cytotoxicity, usual class: cytotoxic; 410,000 compounds, 0.76% hits; AID 588856
#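 HepG2 CAGA-GFP cells (1000/well, DMEM with 1% FBS) received compound, then TGF-beta at 500 pg/mL final, and were incubated 18 hours at 37 degrees C. Viability was read by CellTiter-Glo luminescence. Media-only wells were set as complete cell-killing and DMSO as no toxicity.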
# ATXN viability: viability counter-screen for ATXN expression inhibitors; S2 cells (HEK-293 line with an ATXN2-luciferase reporter) viability, CellTiter-Fluor protease fluorescence, 24 h; Potency, µM (highest dose often 56.7 µM), hits mostly cytotoxic; 400,000 compounds, 0.49% hits; AID 651635; further: nearly all actives have a fitted effect of over 40% in size
# ATXN2 expr inh: inhibitors of ATXN2 expression. HEK-293 ATXN2-luciferase reporter, luminescence, 24 h. Potency, µM (highest dose often 57 µM), without a hit: at the top dose activity change, negative = inhibition, actives largely listed as inhibitors. 360,000 compounds, 0.72% hits; further: on the % scale 0 is the no-effect control and ±100 the full control effect; nearly all actives have a fitted effect of over 55% in size
#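 ATXN2-luciferase reporter cells (luciferase flanked by upstream and downstream ATXN2 gene portions) were treated 24 h at 37 °C with compounds at up to 57 uM. SteadyGlo luminescence gave expression; GF-AFC fluorescence gave viability.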
# Nrf2 block: inhibitors of Nrf2 signaling; AID 504444; A549 ARE-Fluc reporter, luciferase luminescence, 18-24 h; 360,000 compounds, 2.1% hits; Potency, µM (series often up to 46 µM), inactives show at the highest dose activity change, negative = inhibition, usual class: inhibitors; further: on the % scale 0 is the no-effect control and ±100 the full control effect; nearly all actives have a fitted effect of over 60% in size
#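 A549 ARE_Fluc cells (5000/well, 5% FBS OPTI-MEM) pre-incubated 2 h, then treated with compounds 18-24 h at 37C/5% CO2 in concentration-response. CellTiter-Fluor viability read first; BugLite luciferase luminescence after 15 min at room temperature gives Nrf2 activity.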
# TGFb inhibitor: TGF-b pathway inhibition; 410,000 compounds, 1.2% hits; AID 588855; HepG2 CAGA-GFP TGF-b/SMAD3 reporter, GFP fluorescence, 18 h; TGF-beta stimulated, 500 pg/mL final; Potency, µM (top dose mostly 46.1 µM), without a hit: top-dose activity, negative = inhibition, usual class: inhibitors; further: on the % scale 0 is the no-effect control and ±100 the full control effect; nearly all actives have a fitted effect of over 65% in size
#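 Read-out: total well GFP (ex488/em500-530) summed from mean per-cell fluorescence. Cells: HEPG2 CAGA-GFP, 1% FBS DMEM, 18 h at 37 degrees C with 500 pg/mL final TGF-beta. Unstimulated wells served as the full-inhibition control; stimulated DMSO wells = 0%.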
# TGFb confirm: TGF-b pathway inhibition, cherry-pick retest | shares compounds with TGFb inhibitor | Potency, µM (highest dose often 46.1 µM), without a hit: at the top dose activity, negative = inhibition, hits mostly inhibitors | 1,600 compounds, 63% hits | HepG2 CAGA-GFP TGF-b reporter, GFP fluorescence, 18 h; cells stimulated with TGF-beta, 500 pg/mL; further: on the % scale 0 is the no-effect control and ±100 the full control effect; nearly all actives have a fitted effect of over 65% in size
# HepG2 tox-2: counter-screen for TGF-b inhibitors: cytotoxicity in HepG2 cells; 1,600 compounds, 27% hits; HepG2 CAGA-GFP viability, ATP luminescence, 18 h; cells stimulated with TGF-beta, 500 pg/mL; shares compounds with TGFb inhibitor; Potency, µM (highest dose often 46.1 µM), for inactives: top-dose activity, negative = cytotoxicity, actives largely listed as inhibitors; AID 720535; further: on the % scale 0 is the no-effect control and ±100 the full control effect; nearly all actives have a fitted effect of over 70% in size
# TGFb CCL64 inh: orthogonal confirmation of TGF-b inhibitors in CCL64 cells; 1,600 compounds, 41% hits; Potency, µM (titrated, usually from 46.1 µM), without a hit: at the top dose activity, negative = inhibition, hits mostly inhibitors; CCL64 CAGA-GFP reporter, TGF-b stimulated, GFP fluorescence, 18 h; shares compounds with TGFb inhibitor; further: nearly all actives have a fitted effect of over 65% in size
# COP TGFb inh: blocks TGF-b signaling in HepG2 COP reporter | shares compounds with TGFb inhibitor | HepG2 COP-GFP TGF-b reporter, GFP fluorescence, 18 h; cells stimulated by added recombinant TGF-beta | Potency, µM (doses to about 46.1 µM), without a hit: at the highest dose activity, negative = inhibition, usual class: inhibitors | 1,600 compounds, 3% hits; further: nearly all actives have a fitted effect of over 70% in size
# * hit, by the source's call; i = inactive; u = inconclusive; x = no result shown. The call rests on the fitted dose curve; in most records, active means well fitted curve in the direction sought with a large enough effect; inconclusive means small, poorly fitted or top-dose-only effect, or another doubt; inactive means no such curve, though single readings can be large; an effect the other way counts as inactive or inconclusive. Potency means the concentration at half of the fitted maximal effect.
SMILES,A549 tox,HepG2 tox-1,ATXN viability,ATXN2 expr inh,Nrf2 block,TGFb inhibitor,TGFb confirm,HepG2 tox-2,TGFb CCL64 inh,COP TGFb inh
Cn1cnc([N+](=O)[O-])c1Sc1nc(N)nc2c1ncn2C1CC(O)C(CO)O1 (stereo not given),u,-38.6%,u,-35.0%,u,3.98µM*,4.11µM*,u,18.8%,82.2%
CN1CCc2c(sc(NC(=O)c3ccc([N+](=O)[O-])o3)c2C(N)=O)C1,20.6µM*,-94.5%,u,u,u,1.78µM*,0.581µM*,2.31µM*,u,-80.4%
CCCCCCOc1ccc(N2C(=O)CC(N(CCc3ccc(S(N)(=O)=O)cc3)C(C)=O)C2=O)cc1 (stereo not given),4.1%,-6.1%,i,-28.1%,-17.9%,u,u,-15.6%,0.2%,11.4%
Cc1ccc(C)c(NC(=O)Cn2cc(C(=O)c3ccco3)c3ccccc32)c1,-1.5%,-28.3%,u,-31.9%,-24.0%,-1.9%,x,x,x,x
CC(=O)Nc1ccc(-c2cc(C(=O)O)c3ccc(C)cc3n2)cc1,1.6%,5.9%,i,-0.7%,29.7%,-1.5%,x,x,x,x
COc1ccc(CC(=O)NNC(=O)c2cnccn2)cc1,5.5%,-3.1%,i,x,2.2%,-3.9%,x,x,x,x
CC(C)c1ccc(/C=C(\c2nc3ccccc3[nH]2)S(=O)(=O)c2ccccc2)cc1,u,10µM*,u,u,u,7.94µM*,16.4µM*,10.3µM*,4.61µM*,-17.1%
CC(=O)Oc1c(Br)cc(N(C(C)=O)S(=O)(=O)c2ccccc2)c2ccccc12,4.1%,-90.9%,i,u,13.4%,8.91µM*,16.4µM*,u,13µM*,u
COc1cccc(NC(=O)CN(C)C(=O)CCC(=O)c2cc(C)sc2C)c1,-7.3%,-7.0%,i,-8.2%,-19.3%,-1.4%,x,x,x,x
COc1ccc(C(=O)Oc2cccc3cccnc23)cc1[N+](=O)[O-],3.3%,5.62µM*,u,-20.1%,-7.3%,6.31µM*,2.5%,-0.1%,16.0%,4.9%
CC(C)(C)OC(=O)[C@H](Cc1ccccc1)NC(=O)c1nc[nH]c1C(=O)N[C@@H](Cc1ccccc1)C(=O)OC(C)(C)C,u,-12.2%,u,u,u,12.6µM*,14.6µM*,u,u,39.5%
Cc1c(C(=O)OCC(C)C)[nH]c2c1C(=O)CC(c1ccco1)C2 (stereo not given),-9.9%,-31.2%,u,-20.4%,4.9%,u,9.2µM*,1.4%,8.2µM*,-18.8%
COC(=O)c1[nH]c2c(c1C)C(=O)CC(c1ccccc1)C2 (stereo not given),-15.2%,1.2%,u,-20.3%,-8.8%,u,u,0.4%,u,-12.3%
CC(=NNC(=S)N1CCCC1)c1ccccn1,x,-22.1%,u,x,x,u,u,u,u,-14.0%
